What all share (test): NCI-60 one-dose screen, 48 h (100 = growth as untreated, 0 = no growth, -100 = all killed)
Common to all, as to settings: 10 µM unless noted

Assay [1] deals with SK-MEL-2 melanoma.
Assay [2] deals with EKVX NSCLC.
In assay [3] the test system is SN12C renal.
The test system of assay [4] is UO-31 renal.
In assay [5] the test system is TK-10 renal.
Assay [6] deals with CAKI-1 renal.
The subject of assay [7] is A498 renal.
In assay [8] the test system is CCRF-CEM leukemia.
Assay [9] relates to SR leukemia.
Assay [10] deals with RPMI-8226 leukemia.
The test system of assay [11] is OVCAR-8 ovarian.
For assay [12], the system named is OVCAR-5 ovarian.
Assay [13] relates to OVCAR-4 ovarian.
For assay [14], the system named is SK-OV-3 ovarian.
Assay [15] relates to IGROV1 ovarian.
The test system of assay [16] is OVCAR-3 ovarian.
In assay [17] the test system is HS 578T breast.
For assay [18], the system named is NCI/ADR-RES ovarian.
In assay [19] the test system is MOLT-4 leukemia.

SMILES strings stand for the structures. This is part of a sample that, as a whole, favours compounds with a hit. Of some 83,000 tested, about 20% had one in any assay.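 Results are percent growth after 48 hours of single-concentration exposure. 100 means growth as in untreated cells, lower positive values show inhibition; negative values down to -100 show cell death.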 Values without a mark were called inactive. Activity calls are given as the source filed them. The calls were made as follows: active = growth percent below 10; inactive = the rest.

In PubChem BioAssay (NCI) one finds growth data, which are given here for eight compounds.

For `NC(=O)c1ccc[n+](Cc2ccc(Cl)cc2Cl)c1`, the growth in assay [1] is 95.7%; in assay [2], 107%; in assay [3] it was 101%; in [4], 99.8%; in assay [5], 88.4%; in assay [6] it was 107%. Also, the growth in assay [7] is 99.8%; in assay [8], 97.4%; in assay [9], 7.84% (active); in assay [10], 93%; in assay [11], 99.5%; in assay [12], 96.9%. Further, the growth in assay [13] is 109%; in [14] it was 97.2%; in assay [15] it was 105%; in assay [16] it was 109%; in [17], 99.4%; in [18] it was 111%.

As to `CCN(CC)CCCNc1ccc(Nc2ccc(OC)cc2)cc1`, the growth is 108% in [1]; 81.1% in [2]; 92.3% in assay [3]; 48% in assay [4]; 88.2% in assay [5]; 84.5% in assay [6]. The growth in assay [7] was 55.3%; in [19] it was 32.7%; in [9] it was 52.9%; in [10] it was 64.5%; in assay [11], 83.1%; in [12], 108%. Further, the growth in [13] is 84.6%; in [14], 106%; in [15] it was 37.6%; in assay [16], 59.6%; in [18], 94.7%.

As for `COc1ccc(/C=C/c2c(C(=O)/C=C/c3cccs3)c(C)nc3ccccc23)cc1`, the growth in assay [1] was 89.6%; in assay [2], 84.8%; in assay [3] it was 79.1%; in assay [4], 56.4%; in assay [5], 116%; in [6], 57.2%. The growth is 53.3% in assay [7]; 64.5% in assay [8]; 60.1% in assay [19]; 56.6% in assay [10]; 77% in assay [11]; 97% in assay [12]. The growth in assay [13] is 68.7%; in assay [14], 79.7%; in [15], 46%; in assay [16], 83.6%; in [17] it was 84.1%; in assay [18], 74.1%.

Consider `CCCCC1CCCCN1C(=O)OCC` (configuration not stated), for which the growth is 101% in assay [1]; 122% in [2]; 103% in assay [3]; 88.7% in assay [4]; 92.7% in [5]; 101% in assay [6]. Also, the growth in assay [7] is 102%; in [8] it was 108%; in [19], 115%; in [10], 118%; in assay [11] it was 106%; in assay [12], 98.4%. In addition, the growth in assay [13] was 112%; in assay [14] it was 99.1%; in assay [15] it was 112%; in assay [16], 112%; in [18], 113%.

Consider `Cc1ccc(-c2cc(-c3cccnc3)[nH]c(=O)c2C#N)cc1`, for which the growth in [1] was 120%; in assay [2] it was 101%; in assay [3], 104%; in [4] it was 84.1%; in assay [5], 116%; in assay [6] it was 87%. In addition, the growth in [7] was 82.4%; in [8], 101%; in [10], 101%; in assay [11] it was 103%; in assay [12], 107%; in [13] it was 103%. The growth in [14] is 114%; in assay [15] it was 106%; in assay [16], 106%; in assay [17], 102%; in [18], 105%.

Consider `Cc1cc(NCCCCNc2ccnc3cc(Cl)ccc23)nc(Nc2ccc(C(=O)N3CCCC3)cc2)n1`, for which the growth in assay [1] is 91.2%; in assay [2], 79%; in [3], 70.4%; in assay [4], 75.4%; in assay [5], 115%; in [6], 97.1%. In addition, the growth in assay [7] is 62.6%; in [8], 2.01% (active); in [9] it was -28.9% (active); in assay [10], 2.17% (active); in assay [11] it was 11.5%; in assay [13], 48.4%. The growth in [14] was 106%; in assay [15], 81.9%; in assay [16] it was 60.6%; in assay [18] it was 94.8%.

In the case of `O=C1OC(c2nc3ccccc3s2)=C/C1=C\c1ccc(O)cc1`, the growth in [1] is 110%; in [2], 102%; in assay [3], 93.9%; in assay [4], 75.8%; in assay [5] it was 114%; in [6], 85.4%. Moreover, the growth in [7] is 108%; in [9], 100%; in assay [10], 114%; in [11] it was 106%; in assay [12], 85.5%; in assay [13], 100%. Besides, the growth was 103% in assay [14]; 95.1% in assay [15]; 110% in assay [16]; 89.6% in assay [17]; 106% in [18].

`COc1cc(N2C(=O)c3nccnc3C2=O)cc(OC)c1OC`: the growth in assay [1] was 95.5%; in assay [2] it was 104%; in assay [3], 94.1%; in assay [4], 87.5%; in assay [5] it was 100%; in assay [6], 97.3%. Moreover, the growth in assay [7] is 87.2%; in assay [8] it was 100%; in assay [19], 94.5%; in assay [10] it was 97.6%; in [11], 104%; in assay [12], 109%. For the same compound, the growth in assay [13] was 105%; in assay [14], 103%; in assay [15], 98.2%; in assay [16], 120%; in assay [18], 104%.
